Bioassay records: PubChem BioAssay, National Center for Advancing Translational Sciences (NCATS)
In the library only some 15% were active in any assay of this set; here they are far more common.
Gal4-VP16 FLuc: VP16 counterscreen qHTS for inhibitors of ROR gamma transcriptional activity. Potency, µM (series often up to 53.6 µM), for inactives: top-dose activity, negative = inhibition, actives largely listed as inhibitors. Drosophila S2 Gal4-VP16 UAS-luciferase, luminescence, 20 h. AID 2546, 2010. 310,000 tested, 3.5% active;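 note: Gal4-VP16 expression switched on by copper sulfate through the metallothionein promoter; nearly all actives have a fitted effect of over 50% in size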
TDP1 cell CPT: qHTS for Inhibitors of human tyrosyl-DNA phosphodiesterase 1 (TDP1): qHTS in cells in presence of CPT. chicken DT40 Tdp1-/-;hTDP1 cells + 20 nM CPT, ATP luminescence, 48 h. Potency, µM (doses to about 46.2 µM), for inactives: top-dose activity change, negative = growth inhibition, hits mostly inhibitors. 420,000 tested, 12% active; note: nearly all actives have a fitted effect of over 55% in size
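Chicken DT40 Tdp1-/- cells stably complemented with human TDP1 were seeded at 400 cells/well in medium containing 20 nM camptothecin, exposed to pin-transferred compounds, and grown at 37 °C for at least 48 hr. Viability was read as ATP luminescence.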
12-LOX inh: Primary qHTS assay for inhibitors of human arachidonate 12S-lipoxygenase (ALOX12): Round 2 | Polyunsaturated fatty acid lipoxygenase ALOX12 (Homo sapiens), P18054 | purified 12hLO, xylenol orange hydroperoxide absorbance | Potency, µM (top dose mostly 108 µM), without a hit: top-dose activity change, negative = inhibition, usual class: inhibitors | 580,000 tested, 1.1% active
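Purified human 12hLO at 150 nM in 25 mM Hepes, 0.01% Triton X-100, pH 7.0, preincubated 15 min at room temperature with compound. Reaction started with 40 uM arachidonic acid, 30 min at room temperature. Hydroperoxide measured by Fe-xylenol orange, 573/405 nm absorbance ratio.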
RORgamma inh: qHTS for inhibitors of ROR gamma transcriptional activity; Nuclear receptor ROR-gamma (Mus musculus), P51450; Drosophila S2 Gal4-RORgamma UAS-luciferase reporter, 20 h; Potency, µM (doses to about 53.6 µM), inactives show top-dose activity change, negative = inhibition, hits mostly inhibitors; 310,000 tested, 5.4% active; AID 2551, 2010; note: nearly all actives have a fitted effect of over 60% in size
Target sequence (P51450 whole entry, looked up, the tested form may be a part): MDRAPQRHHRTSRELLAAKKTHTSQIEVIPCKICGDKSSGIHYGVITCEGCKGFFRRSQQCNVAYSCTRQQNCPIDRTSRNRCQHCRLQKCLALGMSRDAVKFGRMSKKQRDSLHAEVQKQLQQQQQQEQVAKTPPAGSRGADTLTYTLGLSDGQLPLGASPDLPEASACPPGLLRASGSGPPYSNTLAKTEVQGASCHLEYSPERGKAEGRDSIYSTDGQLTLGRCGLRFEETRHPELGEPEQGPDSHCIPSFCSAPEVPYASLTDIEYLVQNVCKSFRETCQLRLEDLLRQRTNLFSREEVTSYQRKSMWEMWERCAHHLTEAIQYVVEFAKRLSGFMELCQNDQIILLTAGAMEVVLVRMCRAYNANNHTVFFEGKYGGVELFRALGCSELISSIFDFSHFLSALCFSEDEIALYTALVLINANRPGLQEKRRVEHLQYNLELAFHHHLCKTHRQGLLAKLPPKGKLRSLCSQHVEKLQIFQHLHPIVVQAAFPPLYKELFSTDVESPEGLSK
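Drosophila S2 cells stably expressing Gal4-DBD/mouse RORγ fusion under metallothionein promoter plus UAS-luciferase; compound 1 h, then 700 uM CuSO4 induction for 20 h at ambient temperature; inhibition read as reduced luminescence.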
ELG1 repair inh: qHTS screen for small molecules that inhibit ELG1-dependent DNA repair in human embryonic kidney (HEK293T) cells expressing luciferase-tagged ELG1. HEK293T ELG1-luciferase reporter, luminescence, 16 h; DNA damage induced by 5-fluorouridine. AID 504467, 2011. Potency, µM (doses to about 46.1 µM), inactives show at the highest dose activity change, negative = inhibition, usual class: inhibitors. 330,000 tested, 2.3% active; note: nearly all actives have a fitted effect of over 55% in size
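5-Fluorouridine DNA damage + compound/DMSO, 2,000 cells/well, 16 h, 37 °C/5% CO2. ONE-Glo, 30 min RT, luminescence. Readout = decrease in reporter signal.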
DT40 TDP1 no CPT: qHTS for Inhibitors of human tyrosyl-DNA phosphodiesterase 1 (TDP1): qHTS in cells in absence of CPT; Potency, µM (titrated, usually from 46.2 µM), without a hit: at the top dose activity change, negative = growth inhibition, most hits filed as inhibitors; DT40 Tdp1-/- hTDP1 cells, no CPT, ATP luminescence, 48 h; AID 686978, 2013; 420,000 tested, 15% active; note: nearly all actives have a fitted effect of over 55% in size
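Compound effects on proliferation are scored in DT40 Tdp1-/-;hTDP1 cells in the absence of CPT. ATP levels (CellTiter-Glo luminescence) are recorded after a ≥48 hr, 37 °C incubation.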
* marks the source's active call; other numbers are inactive results; [ ] = remark or other dose. Calls come from the whole dose curve; as a rule, active = well fitted curve in the direction sought with a large enough effect; inconclusive = small, poorly fitted or top-dose-only effect, or another doubt; inactive = no such curve, though single readings can be large; an effect the other way counts as inactive or inconclusive. % is set by controls: 0 for no effect and ±100 for the full control effect; potency is the fitted concentration of half-maximal effect.

Screening COc1cc(OC)cc(C(=O)Oc2cc(C)cc(C)c2)c1 returned 12-LOX inh 2%.
For Cn1c(=O)c2c(ncn2CC(COCc2ccccc2F)OCc2ccccc2F)n(C)c1=O (stereo not given) the results were 12-LOX inh 44%.
For Cc1ccc(CNc2nc3ccccc3nc2NS(=O)(=O)c2cccc(Cl)c2)cc1 the results were 12-LOX inh 5%.
CC[C@]12c3[nH]c4cc(CCC(=O)N(C)C)ccc4c3CCN1C(=O)[C@@H](CC(=O)NCc1cccc(C(F)(F)F)c1)C[C@@H]2C(=O)N1CCN(C(=O)c2ccco2)CC1 was read as TDP1 cell CPT 21µM*, 12-LOX inh -11%, ELG1 repair inh inconclusive and DT40 TDP1 no CPT inconclusive.
COc1cc(OC)c(OC)cc1CN1CCOc2ccc(CN3CCN(C(C)=O)CC3)cc2C1 was read as TDP1 cell CPT -7%[9.04 µM], 12-LOX inh 27% and DT40 TDP1 no CPT 21µM*.
COc1ccccc1OCCNC(=O)CCC1CCN(C(=O)c2ccccc2F)CC1 was read as 12-LOX inh 40%.
`CC(=O)Nc1ccc(NC(=O)c2oc3c(c2C)-c2nn(Cc4ccccc4Cl)cc2CC3)cc1` gave TDP1 cell CPT 8.2µM*, 12-LOX inh inconclusive and DT40 TDP1 no CPT 18µM*.
CCN(C(=O)COC(=O)c1cc2ccccc2oc1=O)c1ccccc1 was read as 12-LOX inh 0%.
`COC(=O)C1(C(=O)OC)C[C@H](/C=C/c2ccccc2)N(Cc2ccccc2OC)[C@@H]1c1cccc(Br)c1` gave TDP1 cell CPT inconclusive, 12-LOX inh 8% and DT40 TDP1 no CPT inconclusive.
`O=C(NCC(c1ccc(F)cc1)N1CCOCC1)c1cccnc1Sc1ccccc1` (stereo not given) gave TDP1 cell CPT -20%, 12-LOX inh 9%, ELG1 repair inh -1% and DT40 TDP1 no CPT inconclusive.
CCCCCCCCC(=O)OCC was read as 12-LOX inh -3%[176 µM].
For COc1cc(NC(=S)NC(=O)c2ccc(C(C)(C)C)cc2)ccc1NC(=O)c1cccs1 the results were Gal4-VP16 FLuc 3.5µM*, TDP1 cell CPT inconclusive, 12-LOX inh 6.3µM*, RORgamma inh 3.2µM*, ELG1 repair inh 8% and DT40 TDP1 no CPT 18µM*.
Screening COc1ccc(NC(=O)C2(n3cnnn3)CCCCC2)cc1 returned 12-LOX inh 44%.
COc1cc(C(=O)NCC(=O)NCCN2C(=O)S/C(=C\c3ccccc3Cl)C2=O)cc(OC)c1OC was read as TDP1 cell CPT 18µM*, 12-LOX inh -8%, ELG1 repair inh -18% and DT40 TDP1 no CPT 18µM*.
For COc1cccc2sc3ccc(C#Cc4ccc(N)cc4)cc3c(=O)c12 the results were Gal4-VP16 FLuc 3%, TDP1 cell CPT 16µM*, 12-LOX inh 6%, RORgamma inh 22%, ELG1 repair inh inconclusive and DT40 TDP1 no CPT inconclusive.
Screening O=c1oc2cc(O)ccc2cc1-c1nnc(Nc2cccc(Cl)c2)s1 returned 12-LOX inh -6%.
CC(=O)N1CC2(Cc3ccccc31)CN([S+](=O)([O-])c1ccc(C)cc1)C2 was read as 12-LOX inh 11%.
For C/C(=N\NC(=O)c1csc(C)c1C)c1ccc(Cl)s1 the results were Gal4-VP16 FLuc -3%, TDP1 cell CPT 23µM*, 12-LOX inh 15%, RORgamma inh -7%, ELG1 repair inh inconclusive and DT40 TDP1 no CPT 23µM*.
Screening Cc1csc(NC(=O)c2ccc(OCC3CCCO3)cc2)n1 (stereo not given) returned Gal4-VP16 FLuc inconclusive, TDP1 cell CPT inconclusive, 12-LOX inh 2%, RORgamma inh 3.5µM*, ELG1 repair inh inconclusive and DT40 TDP1 no CPT inconclusive.
Screening COc1cccc(CNC(=O)Cc2ccc(-c3ccccc3)cc2)c1 returned Gal4-VP16 FLuc 3%, TDP1 cell CPT inconclusive, 12-LOX inh 22%, RORgamma inh 0%, ELG1 repair inh -24% and DT40 TDP1 no CPT 21µM*.
For O=C(C1CCN(Cc2ccc(F)cc2)CC1)N(CCc1ccccc1)Cc1ccccc1 the results were Gal4-VP16 FLuc 7%, TDP1 cell CPT 23µM*, 12-LOX inh inconclusive, RORgamma inh 35%, ELG1 repair inh -28% and DT40 TDP1 no CPT 16µM*.
Screening Cc1ccc(-c2nc(CNS(=O)(=O)c3ccc(C)cc3)c(C)o2)cc1 returned 12-LOX inh -19%.
Cc1ccc(OCCNC(=O)[C@H]2O[C@@H](n3ccc(N)nc3=O)[C@H](O)[C@@H]2O)cc1C was read as TDP1 cell CPT 16%, 12-LOX inh inconclusive and DT40 TDP1 no CPT 7%.
Screening COc1ccc(OCCCC(=O)OCC(=O)Nc2nnc(-c3ccccc3)o2)cc1 returned TDP1 cell CPT -14%, 12-LOX inh -8%, ELG1 repair inh 22% and DT40 TDP1 no CPT inconclusive.
FC(F)(F)c1nc(N2CCCC2)ncc1-c1nnnn1-c1ccccc1 was read as Gal4-VP16 FLuc inconclusive, TDP1 cell CPT 16µM*, 12-LOX inh 0%, RORgamma inh 44%, ELG1 repair inh -17% and DT40 TDP1 no CPT 23µM*.
For O=S(=O)(NCc1nc2cccnc2n1Cc1ccccc1)c1ccc2c(c1)CCCC2 the results were TDP1 cell CPT inconclusive, 12-LOX inh -16% and DT40 TDP1 no CPT 21µM*.
For CC(Sc1nc2ccccc2s1)C(=O)Nc1nnc(C(C)C)s1 (stereo not given) the results were Gal4-VP16 FLuc inconclusive, TDP1 cell CPT -13%, RORgamma inh 2.8µM*, ELG1 repair inh 3% and DT40 TDP1 no CPT inconclusive.
Screening CCn1cc2c(n1)-c1c(oc(C(=O)Nc3ccc(Br)cc3F)c1C)CC2 returned TDP1 cell CPT inconclusive, 12-LOX inh -2% and DT40 TDP1 no CPT 21µM*.
